Epigenetic reg – epigenetic control regulation, reporter derepression. murine LDR cells, GFP reporter derepression, 30 h. Potency, µM (highest dose often 53.9 µM), inactives show at the top dose GFP activation, most hits filed as activators. hit rate 0.2% among 280,000. AID 1865; further: % of control where 0% means no effect; nearly all actives have a fitted effect of over 60% in size
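In this reporter-derepression format, murine cells bearing a silenced integrated CMV-GFP locus incubate with test compound (30 h, 37 C), then are washed and imaged; fluorescent objects of 20–120 um count as induced cells.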
Sfp PPTase inh – inhibitors of Bacillus subtilis Sfp phosphopantetheinyl transferase; Biochemical Sfp PPTase activity, qHTS; Potency, µM, for inactives: largest response in the series, negative = inhibition, most hits filed as inhibitors; hit rate 3.5% among 310,000; AID 1490;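 further: the enzyme is Sfp with the accession as filed and its product quenches rhodamine fluorescence; 0% = enzyme reaction without inhibitor and -100% = no enzyme wells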
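Fluorescence-quenching assay with 15 nM Sfp, 5 uM rhodamine-CoA and 12.5 uM BHQ-2-labelled ybbR peptide in pH 7.6 Hepes/MgCl2 buffer. Enzyme was pre-incubated with compound for 15 min at room temperature. Rate was taken from the 30-min fluorescence change (525/598 nm).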
PINK1 expr mod – changes PINK1 expression; Potency, µM (series often up to 76.6 µM), for inactives: at the top dose activation (PINK1 increase), most hits filed as activators; AID 624263; PINK1 immunofluorescence, high-content cytometry, 24 h; hit rate 0.2% among 410,000; active means well fitted activation curve with a large enough effect; inconclusive means small, poorly fitted or top-dose-only effect; cell line not stated here; further: % of control where 0% means no effect; nearly all actives have a fitted effect of over 65% in size
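Compound titrations (5 concentrations, 24 h) on a stable cell line; DMSO and CCCP controls. Endpoint: fixed-cell PINK1 immunofluorescence with mitochondrial, cell and nuclear markers, scanned by microplate cytometer.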
Gal4-VP16 FLuc – Gal4-VP16 reporter inhibition counter-screen; Drosophila S2 Gal4-VP16 UAS-luciferase, luminescence, 20 h; Potency, µM (highest dose often 53.6 µM), without a hit: at the top dose activity, negative = inhibition, hits mostly inhibitors; hit rate 3.5% among 310,000;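 further: Gal4-VP16 expression switched on by copper sulfate through the metallothionein promoter; on the % scale 0 is the no-effect control and ±100 the full control effect; nearly all actives have a fitted effect of over 50% in size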
RORgamma inh – ROR gamma (mouse) transcription inhibition | P51450 | Drosophila S2 Gal4-RORgamma UAS-luciferase reporter, 20 h | Potency, µM (doses to about 53.6 µM), for the others: top-dose activity change, negative = inhibition, actives largely listed as inhibitors | hit rate 5.4% among 310,000 | AID 2551; further: on the % scale 0 is the no-effect control and ±100 the full control effect; nearly all actives have a fitted effect of over 60% in size
Target sequence (P51450 whole entry, looked up, the tested form may be a part): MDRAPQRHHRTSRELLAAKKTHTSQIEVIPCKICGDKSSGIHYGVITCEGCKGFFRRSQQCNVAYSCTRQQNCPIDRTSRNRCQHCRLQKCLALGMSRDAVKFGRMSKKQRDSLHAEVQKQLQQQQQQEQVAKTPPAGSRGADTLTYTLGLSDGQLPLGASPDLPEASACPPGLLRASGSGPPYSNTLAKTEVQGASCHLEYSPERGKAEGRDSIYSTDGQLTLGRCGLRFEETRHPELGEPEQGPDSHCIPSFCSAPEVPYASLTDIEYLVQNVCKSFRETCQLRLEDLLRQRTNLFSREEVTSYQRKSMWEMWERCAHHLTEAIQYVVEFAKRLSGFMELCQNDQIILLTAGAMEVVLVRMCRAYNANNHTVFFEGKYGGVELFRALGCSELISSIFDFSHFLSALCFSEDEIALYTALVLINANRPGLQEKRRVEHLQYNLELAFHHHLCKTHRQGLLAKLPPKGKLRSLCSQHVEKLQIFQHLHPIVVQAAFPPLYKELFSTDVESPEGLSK
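Stable Schneider cell line, Gal4 DNA-binding domain fused to ROR gamma, UAS-luciferase. Cmpd 1 hr RT → CuSO4 700 uM final → 20 hr RT → luciferase reagent 10 min → luminescence.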
ClpP mod – qHTS Assay for Activators of ClpP. purified B. subtilis ClpP, FRET peptide cleavage, 20 min. hit rate 1.9% among 340,000. Potency, µM (top dose mostly 57.5 µM), without a hit: at the top dose activity change, negative = active. ATP-dependent Clp protease proteolytic subunit (Bacillus subtilis (strain 168)), P80244; active means well fitted falling curve with a large enough effect; inconclusive means small, poorly fitted or top-dose-only effect; inactive means no such curve, though single readings can be large or run the other way; further: the source files actives as falling curves though it sought activators and does not explain the sign; nearly all actives have a fitted effect of over 65% in size
Target sequence (P80244 whole entry, looked up): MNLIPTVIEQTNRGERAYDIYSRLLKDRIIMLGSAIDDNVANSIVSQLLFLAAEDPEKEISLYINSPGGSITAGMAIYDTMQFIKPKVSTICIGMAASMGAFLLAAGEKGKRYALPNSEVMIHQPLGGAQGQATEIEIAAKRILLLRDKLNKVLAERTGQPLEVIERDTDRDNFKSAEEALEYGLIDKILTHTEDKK
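FRET quenching reversal measured ClpP activation: 10 microg/mL B. subtilis ClpP at pH 8 with the FRET-FV decapeptide, read at 430 nm after 320 nm excitation. The 20-min minus 0-min signal was scaled between DMSO/no-enzyme wells and ADEP (5.8 microM final).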
* hit, by the source's call; u = inconclusive; x = no result given; ! = not active in a repeat; [ ] = another dose, or the depositor's remark. The list is not random: actives were taken first. Their share in the collection is about 8.1%. Unless noted, the call rests on the fitted dose curve; in most records, active means well fitted curve in the direction sought with a large enough effect; inconclusive means small, poorly fitted or top-dose-only effect, or another doubt; inactive means no such curve, though single readings can be large; an effect the other way counts as inactive or inconclusive. Potency means the concentration at half of the fitted maximal effect.

SMILES	Epigenetic reg	Sfp PPTase inh	PINK1 expr mod	Gal4-VP16 FLuc	RORgamma inh	ClpP mod
O=C(NC(=S)NCCSc1ccccc1)c1cccnc1	1%	-19%	1%	u	13µM*	1%
CCCCNS(=O)(=O)c1ccc2nc(SCC(N)=O)[nH]c2c1	0%	25%	3%	-3%	18%	-2%
Cc1c(C(=O)NN)[nH]c2ccc([N+](=O)[O-])cc12	1%	1%	4%	u	11µM*	1%
Clc1cccc(Cl)c1C1Nc2cccc3cccc(c23)N1	x	u	3%	4µM*	0.71µM*	x
CC(=O)/C(N=Nc1c(C)n(C)n(-c2ccccc2)c1=O)=C(\C)O	0%	2%	0%	10%	-20%	x
CC(Cl)C(=O)NNc1cccc(Cl)n1 (stereo not drawn)	-1%	50µM*	7%	-4%	-4%	-1%
COC(=O)c1ccccc1NC(=O)C1CCCN(c2nnc(C)c3c(C)n(-c4ccccc4)nc23)C1 (stereo not drawn)	-3%	x	4%	x	x	1%
O=C(O)CCc1ccc(-c2ccc(Br)cc2)n1CC(=O)O	2%	-34%	3%[38.3 µM]	-8%	20%	-9%
CCOc1ccc2nc(NC(=O)CS(=O)(=O)c3ccc(Cl)cc3)sc2c1	2%	x	-2%	x	x	-2%
Cc1sc(NC(=O)CSc2nnnn2C)c(C#N)c1C	0%	19%	1%	-14%	1%	1%
COc1cccc(NC(=O)CNCc2ccccc2)c1	x	-1%	0%	x	x	-1%
O=C(N/N=C/c1ccc[nH]1)c1cc(-c2cccs2)nc2ccccc12	0%	10%	7%	6.3µM*	2.8µM*	1%
COc1ccc(Cl)cc1NC(=O)CCS(=O)(=O)c1cccc2nonc12	9%	x	1%	x	x	0%
CN1CCN(CC(=O)N2CCn3c4c(c5cc(C6CCCCC6)ccc53)CCCC42)CC1 (stereo not drawn)	-1%	u	-1%	u	2.2µM*	-19%
C=C(C)CNC(=S)Nc1cccc(N)n1	1%	-4%	3%	u	2.8µM*	x
CC(C)c1cnc2c(c1SCC(=O)Nc1cccc(F)c1)c(=O)n(C)c(=O)n2C	-3%	x	0%	x	x	-1%
Cc1ccccc1OCC(O)Cn1c(SC(C)C)nc2c1c(=O)[nH]c(=O)n2C (stereo not drawn)	1%	56µM*	-3%	-5%	2%[10 µM]	0%
CCOC(=O)c1c(S(=O)(=O)NCC(=O)Nc2ccc(F)cc2C)c(C)n(C)c1C	-1%	x	0%	x	x	1%
Cc1ccc(-c2n[nH]c(=S)n2/N=C/c2cccs2)cc1	-1%	-27%	0%	3.2µM*	5µM*	1%
CCOc1ccccc1NC(=S)NCCc1ccc(F)cc1	-1%	24%	1%	10µM*	1.6µM*	1%
CCC(CC)c1nnc(NC(=O)C2CC(=O)N(C3CCCC3)C2)s1 (stereo not drawn)	x	50µM*	0%	-3%	1%	x
COCCN(CCOC)S(=O)(=O)c1ccc(C(=O)Nc2nnc(COC)o2)cc1	-2%	-46%	-1%	-7%	u	0%
CCCNC(=O)OC[C@H]1O[C@H](CCO/N=C/[C@@H](OC)[C@H](C)/C=C/CC(=O)OC)C=C[C@@H]1Oc1ccc(OC)cc1	3%	14%	x	6%	u	x
O=[N+]([O-])/C=C/c1cn(Cc2ccccc2)c2ccccc12	0%	u	1%	-10%	14%	0%
Cc1cccc(-n2c(Cc3ccccc3)n[nH]c2=S)c1	3%	7%	-3%	14µM*	4µM*	x
SMILES	Epigenetic reg	Sfp PPTase inh	PINK1 expr mod	Gal4-VP16 FLuc	RORgamma inh	ClpP mod
O=C1OC(c2ccccc2)=C/C1=C/N1CCOCC1	2%	20µM*	-3%[38.3 µM]	1%	-15%	-1%
Cc1ccccc1Nc1oc(-c2ccccc2)nc1CCc1ccccc1	-1%	-18%	x	-4%	-19%	x
Cc1ccc(CN(C(=O)COc2ccc(Cl)cc2Cl)C2CCS(=O)(=O)C2)o1 (stereo not drawn)	2%	x	0%	x	x	2%
CCOc1ccc2nc(NC(=O)C3=NN(c4ccccc4)C(=O)CC3)sc2c1	6%	4%	5%	18%	2.8µM*	1%
CCOc1ccc(CNC(=O)c2cccc(NC(=O)N3CCSc4ncccc43)c2)cc1	0%	x	1%	x	x	-14%
CC(C1CC1)N(Cc1ccccc1)C(=O)NC(=O)c1ccccc1 (stereo not drawn)	-4%	15%	0%	-8%	-1%	x
N#CC(=C=[N-])c1nc2ccccc2nc1-[n+]1cccc(NC(=O)c2ccccc2)c1	-3%	8.9µM*	1%	u	5µM*!	3%
CC1=C/C(=N\NC(=O)c2cccs2)CC(C)(C)C1	-1%	5%	4%	11µM*	6.3µM*	1%
CCOC(=O)C1=C(Cc2ccc(OC)cc2)C(=O)c2ccccc2C1=O	u	10µM*	21%[38.3 µM]	u	10µM*	2%
CC(C)(C)NC(=O)COC(=O)c1snc(C(=O)NC2CCCCC2)c1N	0%	6%	-3%	5.6µM*	-37%	28µM*
Oc1ccccc1C=Nc1ccccc1-c1nc2ccccc2[nH]1	0%	-5%	4%	u	31%	28µM*
CCCCNc1nc2ccccc2[nH]1	-1%	-4%	2%	6%	27%	1%
CC1CCc2sc(NC(=S)NC(=O)c3ccccc3)c(C#N)c2C1 (stereo not drawn)	3%	u	u	u	14µM*	x
COC(=O)C1=C(C)N(Cc2ccccc2)C(=NCc2ccccc2)N[C@H]1c1cccc(F)c1	x	-4%	-2%	-16%	u	-2%
CC1=NN(C(=O)COc2cc(C)ccc2C(C)C)C(O)(c2ccccc2)C1 (stereo not drawn)	-2%	7%	7%	18µM*	11µM*	x
CSc1cccc(NC(=S)NN(C)C)c1	0%	17%	-2%	10µM*	3.2µM*	u
O=C(Nc1ncnc2c1ncn2C1OC(COC(=O)c2ccccc2)C(F)C1O)c1ccccc1 (stereo not drawn)	1%	8%	1%	11µM*	10µM*	-1%
O=C(Nc1nc2cc3c(cc2s1)OCCO3)c1cccs1	2%	5%	-1%	u	u	152%
COC(=O)NC(c1ccccc1)C1(C(=O)OC)C(=O)Cc2ccccc21 (stereo not drawn)	-1%	-2%	x	4%	19%	x
COc1cccc(/C=N/n2c(N)nc3ccccc32)c1OC	0%	3%	-3%[38.3 µM]	u	u	u
COCCNC(=S)Nc1ccc2nsnc2c1	0%	-9%	2%	28%	-36%	1%
CCOc1ccc(NC(=O)CSc2nc3c(oc4ccccc43)c(=O)n2-c2cc(C)cc(C)c2)cc1	1%	x	0%	x	x	-2%
COc1ccc(NC(=O)C2CCN(S(=O)(=O)c3cn(C)cn3)CC2)cc1Cl	-1%	x	-1%	x	x	0%
